Test results from the supplement of paper PMC6555819.

Assays:
Assay in all cases: PBM binding z-score (relative to random genomic background probes); higher = stronger binding; sequences stand for … in GC…GCGATTGACAGCGTAGAATGAAGG
[1] = tested on: FXR:RXRa (NR concentration 270 nM, RXRa partner concentration 90 nM)
Summary of the method: (§1)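 Ligand-free nuclear receptor dimers were applied to custom Agilent 4×180K protein-binding microarrays whose double-stranded probes carried direct-repeat seeds, single-nucleotide variants, half-site ablations and random human genomic background sequences in 34-nt variable regions. Incubation lasted 1 h. Binding z-scores were computed against the random background probes from regression-normalized fluorescence.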

[2] = tested on: LXRa:RXRa (NR concentration 270 nM, RXRa partner concentration 90 nM)
Summary of the method: as §1

[3] = tested on: LXRa homodimer (NR concentration 270 nM)
Summary of the method: as §1

[4] = tested on: LXRb:RXRa (NR concentration 270 nM, RXRa partner concentration 90 nM)
Summary of the method: as §1

[5] = tested on: LXRb homodimer (NR concentration 270 nM)
Summary of the method: as §1

[6] = tested on: PPARa:RXRa (NR concentration 270 nM, RXRa partner concentration 90 nM)
Summary of the method: as §1

[7] = tested on: PPARg:RXRa (NR concentration 180 nM, RXRa partner concentration 90 nM)
Summary of the method: as §1

[8] = tested on: PPARg:RXRa 270nM:90nM, anti-RXR (NR concentration 270 nM, RXRa partner concentration 90 nM)
Summary of the method: as §1

[9] = tested on: PPARg:RXRa 30nM:10nM, anti-RXR (NR concentration 30 nM, RXRa partner concentration 10 nM)
Summary of the method: as §1

[10] = tested on: PPARg:RXRa 90nM:30nM, anti-RXR (NR concentration 90 nM, RXRa partner concentration 30 nM)
Summary of the method: as §1

[11] = tested on: PPARg:RXRa DBDmut IVT, anti-RXR (DBD mutation: RXRa K156A/R161A, NR concentration 270 nM, RXRa partner concentration 90 nM)
Summary of the method: as §1

[12] = tested on: PPARg:RXRa IVT, anti-PPARg (NR concentration 270 nM, RXRa partner concentration 90 nM)
Summary of the method: as §1

[13] = tested on: PPARg DBDmut:RXRa IVT, anti-PPARg (DBD mutation: PPARg1 K132A/R137A, NR concentration 270 nM, RXRa partner concentration 90 nM)
Summary of the method: as §1

[14] = tested on: PPARg DBDmut IVT, anti-PPARg (DBD mutation: PPARg1 K132A/R137A, NR concentration 270 nM)
Summary of the method: as §1

[15] = tested on: PPARg homodimer (NR concentration 180 nM)
Summary of the method: as §1

[16] = tested on: PXR:RXRa (NR concentration 270 nM, RXRa partner concentration 90 nM)
Summary of the method: as §1

[17] = tested on: PXR homodimer (NR concentration 270 nM)
Summary of the method: as §1

[18] = tested on: RARa:RXR (NR concentration 270 nM, RXRa partner concentration 90 nM)
Summary of the method: as §1

[19] = tested on: RARa homodimer (NR concentration 270 nM)
Summary of the method: as §1

[20] = tested on: RARb:RXRa (NR concentration 270 nM, RXRa partner concentration 90 nM)
Summary of the method: as §1

| Sequence | PBM binding z-score [1] | PBM binding z-score [2] | PBM binding z-score [3] | PBM binding z-score [4] | PBM binding z-score [5] | PBM binding z-score [6] | PBM binding z-score [7] | PBM binding z-score [8] | PBM binding z-score [9] | PBM binding z-score [10] | PBM binding z-score [11] | PBM binding z-score [12] | PBM binding z-score [13] | PBM binding z-score [14] | PBM binding z-score [15] | PBM binding z-score [16] | PBM binding z-score [17] | PBM binding z-score [18] | PBM binding z-score [19] | PBM binding z-score [20] |
| --- | --- | --- | --- | --- | --- | --- | --- | --- | --- | --- | --- | --- | --- | --- | --- | --- | --- | --- | --- | --- |
| ACTACCAGGCCAAGGGTCACTCAAGATTAGTCCG | 2.84 | 3.11 | 0.63 | 3.41 | 0.443 | 5.06 | 8.68 | 7.51 | 6.65 | 7.73 | 1.41 | 4.54 | 0.921 | -0.0701 | 2.3 | 3.38 | 0.474 | 4.11 | 1.31 | 3.78 |
| ATCGAAAGGTCGAAGGTGTGTATACCCACCCGAA | 3.46 | 3.02 | 0.143 | 2.37 | 0.416 | 4.08 | 2.6 | 3.32 | 1.5 | 2.35 | -0.369 | 1.67 | 0.695 | 0.274 | 1.64 | 2.3 | 0.219 | 3.33 | 0.296 | 3.52 |
| GCTAGTTGGTCAGTAAAAGGACACACACCGGTCG | -0.0634 | -0.0918 | 0.213 | -0.44 | -0.0401 | -0.104 | 0.654 | 0.282 | -0.0614 | -0.0124 | 0.16 | 0.5 | 0.0692 | -0.305 | 0.811 | -0.134 | 0.246 | 0.153 | 0.849 | 1.61 |
| ACTAGTTGGTCAGCTGAGGTCATACACAATTCGG | 3.84 | 3.45 | 3.44 | 3.54 | 1.09 | 3.52 | 1.43 | 1.72 | 0.448 | 1.14 | 1.47 | 2.35 | 1.46 | 1.13 | 3.38 | 5.65 | 3.46 | 4.45 | 0.98 | 3.15 |
| AGCCAAAGTTCAGGACGAGGTAACGTAAAGCACG | 4.33 | 3.71 | 1.39 | 1.94 | 0.134 | 3.22 | 3.24 | 3.54 | 0.828 | 2.74 | -0.0528 | 1.03 | -0.637 | -0.0617 | 1.29 | 2.65 | 0.942 | 2.64 | 0.246 | 4.33 |
| AGAATGAGGTTCTTAAGATCAGGGAATTGCGGTC | -0.335 | -0.575 | -0.571 | -0.551 | -0.54 | -0.0387 | 0.197 | -0.0485 | -0.306 | 0.0331 | 0.324 | 0.283 | 0.378 | -0.225 | -0.0988 | -0.118 | -0.179 | -0.0748 | -0.832 | 0.0675 |
| CGTCAAAGTTCAAGGTAACGTGACAGAAAGCAGC | 5.87 | 5.39 | 2.53 | 3.27 | 0.738 | 4.34 | 4.02 | 4.9 | 2.23 | 3.9 | 0.641 | 2.15 | 0.0239 | 0.308 | 2.16 | 4.21 | 2.13 | 3.56 | 1.05 | 5.08 |
| GATACAGGGTCAAGGCCCGAGTACGCGTATTGAT | 6.52 | 4.01 | -0.361 | 3.39 | -0.411 | 5.39 | 5.65 | 5.62 | 2.48 | 4.12 | 2.09 | 3.66 | 0.597 | -0.396 | 1.27 | 3.48 | 0.163 | 4.6 | 0.3 | 4.31 |
| ATCTCTAGGTAACACGTTCAGTGAAAGAGAGGAC | 0.359 | 0.232 | 0.454 | 0.113 | 0.898 | 0.511 | 0.99 | 1.06 | 0.213 | 0.803 | 3.45 | 3.05 | 1.75 | 1.04 | 0.135 | 0.0713 | 0.206 | 0.208 | 0.489 | 0.552 |
| CGAACTAGGTCAAGGACGGTGAATCTCCGCACGC | 3.32 | 2.02 | 0.122 | 1.29 | -0.582 | 4.44 | 6.87 | 6.24 | 3.95 | 5.89 | 7.98 | 7.86 | 0.422 | -0.145 | 0.732 | 1.03 | -0.242 | 1.5 | -0.265 | 3.76 |
| CGAACTCGGTCAGAACAGGACAGTGAAGGATGAT | 0.127 | 0.0151 | 0.0405 | -0.32 | -0.669 | 0.415 | 0.904 | 0.142 | 0.197 | 0.033 | 1.72 | 1.11 | -0.0702 | 0.48 | 0.274 | -0.108 | -0.225 | 0.713 | -0.378 | 1.55 |
| CAAACTAGGTCACGGAAGGTCAAAGTCGAATGAC | 7.44 | 7.64 | 6.7 | 6.73 | 1.71 | 6.26 | 10.3 | 8.41 | 7.26 | 8.7 | 8.57 | 8.97 | 6.9 | 4.23 | 7.08 | 6.99 | 2.28 | 6.84 | 3.11 | 5.29 |
| ACGATTAGTTGACTTAGGGCAACCGATACGACGC | -0.0158 | -0.0959 | 0.339 | 0.0402 | -0.172 | -0.0149 | 0.855 | -0.28 | 0.0988 | -0.124 | -0.586 | 0.153 | 0.298 | 0.246 | -0.134 | 0.199 | -0.0112 | 0.392 | 0.251 | 0.703 |
| CCAGACAGGAGAGAAGGTAACTCAGCCTCGATTA | -0.282 | -0.227 | -0.0445 | 0.0989 | 0.0914 | -0.133 | 0.348 | -0.148 | 0.0221 | -0.398 | -0.43 | -0.372 | -0.415 | -0.373 | 0.786 | -0.0804 | 0.0829 | -0.197 | 0.0212 | -0.091 |
